# Assay outcomes from PubChem BioAssay.
# ATXN viability: Viability Counterscreen for Primary qHTS for Inhibitors of ATXN expression; S2 cells (HEK-293 line with an ATXN2-luciferase reporter) viability, CellTiter-Fluor protease fluorescence, 24 h; 400,000 tested, 0.49% active; Potency, µM (series often up to 56.7 µM), hits mostly cytotoxic; further: nearly all actives have a fitted effect of over 40% in size
# HT1080NT lethal: qHTS for induction of synthetic lethality in tumor cells producing 2HG: qHTS for the HT-1080-NT fibrosarcoma cell line; AID 686970, 2013; 360,000 tested, 1.6% active; Potency, µM (highest dose often 46.1 µM), usual class: cytotoxic; HT-1080-NT fibrosarcoma viability, CellTiter-Glo ATP luminescence, 48 h;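 further: NT is the 2HG producing partner of a matched IDH1 knockdown line; nearly all actives have a fitted effect of over 55% in size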
#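 A 48-hour cytotoxicity screen used HT-1080-NT cells plated 2 hours before compound delivery. ATP-based CellTiter-Glo luminescence measured viability, normalized to DMSO and no-cell controls.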
# HT1080 IDH1KD tx: qHTS for induction of synthetic lethality in tumor cells producing 2HG: qHTS for the HT-1080-IDH1KD cell line | HT-1080 IDH1 knockdown viability, ATP luminescence, 48 h | Potency, µM (top dose mostly 46.1 µM), usual class: cytotoxic | 360,000 tested, 2% active | AID 686971, 2013
#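 Cytotoxicity counter-line: IDH1KD HT-1080, 48 h, CellTiter-Glo. Curves classed by r2, magnitude and activity.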
# TGFb SMAD3 inh: qHTS for Inhibitors of TGF-b; 410,000 tested, 1.2% active; HepG2 CAGA-GFP TGF-b/SMAD3 reporter, GFP fluorescence, 18 h; TGF-beta stimulated, 500 pg/mL final; AID 588855, 2011; Potency, µM (top dose mostly 46.1 µM), most hits filed as inhibitors; further: nearly all actives have a fitted effect of over 65% in size
#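 HEPG2 CAGA-GFP reporter cells (1000/well, DMEM with 1% FBS) received compounds, then recombinant TGF-beta at 500 pg/mL final for 18 hours at 37 degrees C. Per-cell GFP summed per well was normalised to unstimulated and stimulated DMSO controls before curve fitting.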
# ATXN2 expr inh: Primary qHTS for Inhibitors of ATXN expression; HEK-293 ATXN2-luciferase reporter, luminescence, 24 h; Potency, µM (doses to about 57 µM), hits mostly inhibitors; 360,000 tested, 0.72% active; AID 1745845, 2022; further: nearly all actives have a fitted effect of over 55% in size
#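 qHTS (up to 57 uM final) was run with 24 h compound exposure of reporter cells at 37 °C. Each well was multiplexed: SteadyGlo luminescence measured ATXN2-luciferase expression after a fluorogenic Gly-Phe-AFC viability readout (25 uM final).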
# HepG2 tox: qHTS for Inhibitors of TGF-b: Cytotox Counterscreen. Potency, µM (doses to about 46.1 µM), actives largely listed as cytotoxic. HepG2 CAGA-GFP viability, ATP luminescence, 18 h. 410,000 tested, 0.76% active. AID 588856, 2011
#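 CellTiter-Glo luminescence gave cytotoxicity after 18 hours at 37 degrees C. The cells were HepG2 CAGA-GFP in 1% FBS DMEM, stimulated with 500 pg/mL TGF-beta after compound addition. %Activity was normalised to no-cell wells (complete cell-killing) and DMSO (no toxicity), and curves were fitted and classified.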
# A number is an active result; . = inactive; ? = inconclusive; / = no result given; [ ] = remark or other dose. Sampled rows, rich in hits. Any-hit rate of the full collection: about 3.8%. The call rests on the fitted dose curve; in most records, active means well fitted curve in the direction sought with a large enough effect; inconclusive means small, poorly fitted or top-dose-only effect, or another doubt; inactive means no such curve, though single readings can be large; an effect the other way counts as inactive or inconclusive.
SMILES,ATXN viability,HT1080NT lethal,HT1080 IDH1KD tx,TGFb SMAD3 inh,ATXN2 expr inh,HepG2 tox
COc1cccc(C(C)(O)c2nc(-c3ccccc3C)cs2)c1 (stereo not drawn),.,?,?,?,.,.
Cc1ccc(C(=O)C=CC=Cc2ccccc2)cc1,.,.,.,.,/,.
Nc1nnc(SCC(=O)NC2CCCC2)s1,.,.,.,.,.,.
CC(O)(c1cccnc1)c1nc(-c2cccc(C(F)(F)F)c2)cs1 (stereo not drawn),.,23µM,?,.,.,.
C[C@@H]1CN(Cc2ccc3c(c2)CN(Cc2cccn2-c2ccccn2)CCO3)C[C@H](C)O1,.,/,/,/,/,/
FC(F)(F)c1cccc(NC(=S)NCc2ccc(Cl)cc2)c1,/,?,?,10µM,?,15.8µM
Cc1ccccc1C(c1ncccc1C)N(C)C(=O)C1CCN(CCOc2ccc(Cl)cc2Cl)CC1 (stereo not drawn),25µM,?,23µM,?,?,.
CCc1cccc(NC(=O)CNS(=O)(=O)c2ccc3nc(C)sc3c2)c1,/,/,/,/,/,.
CC(=O)c1ccccc1OCC(O)CN1CCN(CCN2C(=O)c3cccc4cccc(c34)C2=O)CC1 (stereo not drawn),.,?,?,?,?,.
Cc1cccc2cc(CN(C(=O)c3ccc(N4CCCCC4)cc3)C3CC3)c(N3CCC(O)CC3)nc12,.,/,/,/,/,/
CCOC(=O)N1CCc2c(sc3c2C(=O)NC(c2ccccc2)N3)C1 (stereo not drawn),.,?,15µM,?,.,.
CCN1C(=O)S/C(=C/c2ccsc2)C1=O,.,.,.,.,.,.
CCSc1ncc(Cl)c(C(=O)N2CCN(c3ccc(OC)cc3)CC2)n1,.,/,/,.,.,.
CN(C)CCC(=O)c1cccc(Br)c1,?,.,.,14µM,/,11µM
CSc1nc(C)cc(OCC(=O)N/N=C/c2ccccc2O)n1,.,?,?,?,14µM,.
Cc1ccc(N=N/C(=C\O)C(=O)c2ccncc2)cc1,.,26µM,16µM,.,.,.
CCOC(=O)Nc1ccc(/C=C/c2ccnc3ccccc23)cc1,/,/,/,?,/,.
COc1ccccc1C=CC(=O)C=Cc1ccccc1OC,/,?,13µM,10µM,17µM,.
C(=N\N(Cc1ccccc1)c1ccccc1)/c1cccnc1,.,.,.,?,.,.
CCOc1[nH]c(/N=C/c2ccc(OC)cc2)c(C#N)c1C#N,/,/,/,.,/,.
CN(C)CC1CCC/C(=C\c2ccc(OC(=O)/C=C/c3ccccc3)cc2)C1=O (stereo not drawn),/,.,.,.,25.1µM,.
CC(=O)Nc1ccc(N2C(C(C)=O)=NN(c3ccc(Cl)cc3)C2c2sccc2C)cc1 (stereo not drawn),.,?,7.9µM,?,.,.
COCCNc1nc(NCc2cccc(OC)c2)c2sc(-c3ccccc3)cc2n1,?,?,?,?,.,11µM
Cc1ccc2nc(CO)[nH]c2c1,/,/,/,.,/,.
CC[C@H](CO)Nc1nc(NCc2ccccc2)c2ncn(C(C)C)c2n1,/,/,/,/,24µM,/
SMILES,ATXN viability,HT1080NT lethal,HT1080 IDH1KD tx,TGFb SMAD3 inh,ATXN2 expr inh,HepG2 tox
O=Cc1ccnc2ccccc12,/,/,/,.,/,.
COc1ccc(CNCC(O)COc2ccc3[nH]c(=O)ccc3c2)cc1OC (stereo not drawn),.,/,/,/,/,/
COc1cc(-c2nc3cnccn3c2Nc2ccc(C)cc2)ccc1O,?,?,15.8µM,.,.,.
CC(C)CC(N)c1csc(NC(=O)Nc2ccccc2Cc2ccccc2)n1 (stereo not drawn),/,?,?,?,?,.
COc1cc(C2C(C#N)=C(N)Oc3cc(N)ccc32)cc(OC)c1OC (stereo not drawn),?,?,0.58µM,.,.,.
COc1ccccc1C(=O)Nc1ccc2c(c1)CCCN2C(=O)c1ccccc1,.,18.4µM,14.6µM,.,.,12.6µM
CCC(=O)O[C@]1(C(=O)CO)CC[C@H]2[C@@H]3CCC4=CC(=O)CC[C@]4(C)[C@@H]3CC[C@@]21C,/,/,/,/,.,/
CCOc1ccccc1-c1nn2c(Cc3ccccc3)nnc2s1,.,.,?,?,.,13µM
COc1ccc(N2CC(C(=O)Nc3cc(C(F)(F)F)ccc3N3CCCC3)CC2=O)c(OC)c1 (stereo not drawn),?,21µM,21µM,.,.,.
COc1cccc(C(C)(O)c2nc(-c3cccc(C(F)(F)F)c3)cs2)c1 (stereo not drawn),.,18µM,?,?,.,.
O=Nc1c(O)n(Cc2ccc(Cl)cc2Cl)c2ccccc12,.,?,?,?,.,5µM
Clc1ccccc1Cn1c(/C=C/c2ccco2)nc2ccccc21,.,?,23.1µM,?,.,.
CC(C)c1ccc(NC(=O)Nc2nc(C(N)c3ccccc3Cl)cs2)cc1 (stereo not drawn),/,?,?,?,?,.
CCOC(=O)C1=C(C)N=c2s/c(=C/c3cccc([N+](=O)[O-])c3O)c(=O)n2C1c1ccc(OC)cc1OC (stereo not drawn),13µM,.,.,.,.,.
CC(=O)c1cccc(NC(=S)NNC(=O)c2ccco2)c1,.,.,.,.,/,.
CC(C)c1nc2sc3c(SCC(=O)NCc4ccco4)ncnc3c2c2c1CCC2,.,?,?,.,.,.
Cc1ccc(CN(Cc2ccco2)C(=O)c2ccccc2Cl)o1,/,/,/,.,/,.
Cc1ccc(NC(=O)C2CCCN(c3cnccn3)C2)cc1Cl (stereo not drawn),/,/,/,.,/,.
CCCCCCc1cc2cc(C(=O)Nc3ccccc3)c(=O)oc2cc1O,.,?,?,?,7.1µM,.
CCOc1ccccc1CNC(=O)CCn1cccn1,.,/,/,.,.,.
CN(C)CCNC(=O)c1cccc(-c2cnc3c(NC=O)cc(-c4cccc(F)c4)cn23)c1,/,?,?,20µM,?,13µM
COc1cc(OC)c(-c2cc(C(=O)NCc3ccc(F)cc3)c3c(-c4ccccc4)[nH]nc3n2)cc1OC,/,/,/,?,?,11µM
O=C(Nc1ccc(SC(F)F)cc1)c1ccc2c(=O)n3c(nc2c1)CCC3,.,3.3µM,.,.,.,.
